Measured values from PubChem BioAssay (NCI).
Values joined by “and” are separate entries in the source; they are usually repeats but may differ in a detail not shown here. Identical values can stand only once. About 83,000 compounds went through this panel and 20% of them were active in at least one assay; those are over-represented in the sample as a whole.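 Growth was measured after 48 h exposure to one concentration of compound in 96-well plates. Values under 10 count as active.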 Active and inactive are the calls of the source.

system: MDA-MB-468 breast; assay: NCI-60 one-dose screen, 48 h (100 = growth as untreated, 0 = no growth, -100 = all killed); conditions: 10 µM unless noted

SMILES | growth
COc1cccc(-c2nn(-c3ccccc3)cc2-c2ccnc(NCCNS(=O)(=O)c3ccc(Cl)cc3)c2)c1 | 16.9% (inactive)
COc1cc2nc(Cl)nc(Nc3cccc(C(=O)/C=C/c4ccc(F)cc4)c3)c2cc1OC | 74.3% (inactive)
O=C1C=C(Nc2ccc([N+](=O)[O-])cc2)c2ccccc2C1=O | 41.1% (inactive)
COc1cc(C(=O)N2CCN(c3ccccc3)CC2)c2ccccc2n1 | 5.08% (active)
CCCCC[C@H]1CC=C2C(=O)C(Cl)=C[C@@H]2CC=CCCCC(=O)O[C@@H](CCCCC)CC=C2C(=O)C(Cl)=C[C@@H]2CC=CCCCC(=O)O[C@@H](CCCCC)CC=C2C(=O)C(Cl)=C[C@@H]2CC=CCCCC(=O)O1 | 50.2% [8 µM] (inactive)
OC(c1ccccc1)(c1ccccc1)C(F)(F)F | 113% (inactive)
C=CCn1c(SCC(=O)Nc2ccc(/C(C)=N\O)cc2)nnc1-c1cc(-c2ccc(Cl)cc2)nc2ccccc12 | 42.7% (inactive)
OCC1OC(n2ccc3c2ncn2ncnc32)C(O)C1O (centres undefined) | -5.09% (active)
c1ccc2c(-c3nc4ccccc4[nH]3)cccc2c1 | -15.3% (active)
Cn1cc(-c2nonc2-c2cn(C)c3ccc(F)cc23)c2ccccc21 | 0.775% (active)
COC(=O)[C@H](Cc1cn(C)cn1)NC(=O)[C@H](CC(C)C)NC(=O)Nc1cc(C(F)(F)F)cc(C(F)(F)F)c1 | -72.1% [100 µM] (active)
Cc1[nH]nc(C(N)=O)c1[N+](=O)[O-] | 85.5% (inactive)
COC(=O)[C@H](CC(C)C)NC(=O)NC(=O)NC(=O)CI | 75.9% (inactive)
Cc1ccc2c(ccc3c[n+]4c5ccccc5ccc4n32)c1 | -56.3% (active)
CCCCCCNC(=O)Oc1ccc(/C(=C(/C)c2ccc(OC)cc2)c2ccc(OCCN3CCCC3)cc2)cc1 | 87.1% (inactive)
CC(C)(C)CC(C)(C)c1ccc(O)c(Cc2ccc(Cl)cc2Cl)c1 | -88.6% (active)
COc1ccc(-c2csc(NC(=O)Nc3nc(-c4ccc(OC)cc4)cs3)n2)cc1 | 47.3% (inactive)

SMILES | growth
C=C(C)[C@@H]1CC[C@]2(C(=O)NCC(=O)O)CC[C@]3(C)[C@H](CC[C@@H]4[C@@]5(C)Cc6c([nH]c7ccccc67)C(C)(C)[C@@H]5CC[C@]43C)[C@@H]12 | 118% (inactive)
CCOc1ccc(NC(=S)N2CCC(CCCC3CCN(C(=S)Nc4ccc(OCC)cc4)CC3)CC2)cc1 | 58.7% (inactive)
NC(=O)N1CCOCC1 | 111% (inactive)
CC[N+](C)(CC)CCCC(C)Nc1ccnc2cc(Cl)ccc12 (centres undefined) | 119% (inactive)
CC(C)CNCC(=O)Nc1ccc(Cc2ccc(NC(=O)CNCC(C)C)cc2)cc1 | 79.5% (inactive)
CCN(CC)CCCNc1ccc(C)c2sc3ccccc3c(=O)c12 | -34.8% (active)
CCN(CC)CC(=O)Nc1c(C)ccc(N)c1C | 95.8% (inactive)
C/C=C/CC(C)C(O)[C@H](NC(=O)[C@@H]1CCCN1C(=O)[C@](C)(CC)NC(=O)CCCCCCCCC)C(=O)N[C@@](C)(CC)C(=O)N[C@@H](CCC(N)=O)C(=O)N[C@H](CCC(N)=O)C(=O)NC(C)(C)C(=O)NC(C)(C)C(=O)N[C@@H](CCC(N)=O)C(=O)N[C@H](CC(C)C)C(=O)N[C@H](CO)CC(C)C (some centres undefined) | -10.2% (active) and -64% (active)
CCOC(=O)c1ccc2c(c1)nc(/C=C/c1ccc(Cl)cc1)n2-c1cc(C(C)(C)C)[nH]n1 | 58.8% (inactive)
CC(C)NC(=O)N/C=C(\C#N)C(N)=O | 93.6% (inactive)
COc1ccc(-c2cc3cnc4ccccc4c3oc2=O)cc1 | 99.8% (inactive)
CCc1cc2c(cc1Cl)nc1c(=O)[nH]c(=O)nc-1n2CCOCC(C)C | 43.8% (inactive)
C=C(C)[C@@H]1CC[C@]2(C(=O)N3CCN(C)CC3)CC[C@]3(C)[C@H](CC[C@@H]4[C@@]5(C)C/C(=C/c6cccnc6)C(=O)C(C)(C)[C@@H]5CC[C@]43C)[C@@H]12 | 51.5% (inactive)
Clc1ccc(Cl)c(N=Cc2ccc3c(c2)OCO3)c1 | 113% (inactive)
CCCCCCCCCCCC[n+]1c(C)cc(N)c2ccccc21 | -34% (active)
C#CCOC(=O)[C@]1(C)CCC[C@]2(C)[C@H]3C[C@H]4C(C(C)C)=C[C@]3(CC[C@H]21)[C@@H]1C(=O)CCC(=O)[C@@H]14 | 78% (inactive)
O=S1(=O)N(Cc2ccccc2)[C@@H](Cc2ccccc2)[C@H](O)[C@H](O)[C@H](Cc2ccccc2)N1Cc1ccccc1 | -27.7% (active)
